High-throughput results from PubChem.
A selection: hits, their analogues and other compounds. The true share with any hit is near 1.4%.
DUSP3 inh: VHR1 phosphatase inhibitors, primary screen, biochemical, absorbance, uHTS; 0.52% of 290,000 active; recombinant VHR phosphatase, pNPP absorbance; inhibition, % at 13.3 µM; AID 1654, 2009; Dual specificity protein phosphatase 3 (Homo sapiens), P51452; in the data active = inhibition above about 50%
Target sequence (P51452 whole entry, looked up): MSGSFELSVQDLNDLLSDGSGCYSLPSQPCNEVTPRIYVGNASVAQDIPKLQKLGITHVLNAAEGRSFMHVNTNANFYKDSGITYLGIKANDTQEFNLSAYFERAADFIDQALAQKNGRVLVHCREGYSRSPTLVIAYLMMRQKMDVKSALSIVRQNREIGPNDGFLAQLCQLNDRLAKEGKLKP
BJeLR lethal: MLPCN primary cell-based screen for lethality selective to Ras in HRASV12 cells; BJeLR (HRASV12) viability, CellTiter-Glo ATP luminescence, 48 h; inhibition, % (test concentration not listed); 0.17% of 300,000 active; AID 1554, 2009; in the data active = inhibition above about 50%
SARS 3CLpro inh: SARS-CoV 3CLpro protease inhibitors, primary screen, biochemical, quenched FRET | Replicase polyprotein 1ab (Severe acute respiratory syndrome coronavirus), P0C6X7 | recombinant SARS-CoV 3CLpro, quenched FRET peptide cleavage | inhibition, % at 6 µM | 0.14% of 290,000 active; in the data active = inhibition above about 12%
MazEF act: activators of E. coli MazEF toxin-antitoxin RNase, primary screen, biochemical, fluorescence, uHTS | Endoribonuclease toxin MazF (Escherichia coli (strain K12)), P0AE70 | FAM/BHQ RNA-DNA oligo cleavage fluorescence, 5 h | activation, % at 20 µM | 0.32% of 350,000 active | AID 504720, 2011; in the data active = activation above about 50%
Target sequence (P0AE70 whole entry, looked up): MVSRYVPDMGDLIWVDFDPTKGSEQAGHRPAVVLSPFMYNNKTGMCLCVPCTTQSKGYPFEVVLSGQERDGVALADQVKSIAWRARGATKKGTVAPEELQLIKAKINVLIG
CCHF vOTU inh-1: CCHFV vOTU protease inhibitors, primary screen, biochemical, Pep-AMC substrate, fluorescence. AID 651958, 2012. Crimean-Congo hemorrhagic fever virus L polyprotein viral ovarian tumor (vOTU) protease …. inhibition, % at 11.5 µM. 0.55% of 370,000 active; note: 0% = vehicle wells with enzyme and 100% = no enzyme wells
CCHF vOTU inh-2: CCHFV vOTU protease inhibitors, confirmation, biochemical, Pep-AMC substrate, fluorescence. inhibition, % at 11.5 µM. shares compounds with CCHF vOTU inh-1. AID 686976, 2013. Recombinant CCHFV vOTU. 17% of 1,900 active
An asterisk follows results filed as active; i = inactive; nt = no result given; ! = not active in a repeat. Cut-off read from the data, not from the text of the source, unless noted: active = inhibition above about 30%; inactive = the rest.

SMILES	DUSP3 inh	BJeLR lethal	SARS 3CLpro inh	MazEF act	CCHF vOTU inh-1	CCHF vOTU inh-2
CC(=O)NC(C)C(=O)N1CCCC1C(=O)N1CCCC1C(=O)NC(C)C(=O)NC1C(=O)NC(CC(C)C)C(=O)NC2CCCCNC(=O)CCC(C(=O)NC(Cc3ccc(O)cc3)C(=O)O)NC(=O)C3CCC(=O)OCC(NC(=O)C4CCCN4C(=O)C(Cc4c[nH]c5ccccc45)NC2=O)C(=O)NC(CC(=O)OC1C)C(=O)NC(Cc1c[nH]c2ccccc12)C(=O)N3 (stereo not drawn)	nt	nt	nt	nt	-6	nt
O=C(O)c1ccccc1-c1c2cc(I)c(=O)c(I)c-2oc2c(I)c(O)c(I)cc12	nt	nt	nt	i	37*!	39*
COC(=O)c1cc(S(=O)(=O)N2CCN(C(C)=O)CC2)cn1C	nt	nt	nt	nt	6	nt
CCCCN(C)C(=O)c1cn(C(C)c2ccccc2)nn1 (stereo not drawn)	nt	nt	nt	nt	4	nt
Cc1[nH][nH]c(=O)c1C(c1c(C)[nH][nH]c1=O)c1cn(Cc2cccc3ccccc23)c2ccccc12	21	nt	5	4	48*	13
COC(=O)[C@]12C[C@H](CC(=O)N3CCSCC3)C(=O)N(CCc3ccc(OC)c(OC)c3)C1=C[C@H](C(C)C)O[C@@H]2C1CC1	nt	nt	nt	nt	7	nt
COc1ccc(CNC(=O)c2cc3c(=O)n4cccc(C)c4nc3n(CC3CCCO3)c2=N)cc1 (stereo not drawn)	16	6	-3	8	9	nt
CCCCCCCCCCOC(=O)Cn1c(COc2ccccc2)[n+](C)c2ccccc21	2	5	-1	-58	30*	23
CCOc1ccc(S(=O)(=O)Nc2cc(SCC(=O)O)c(O)c3ccccc23)cc1	4	5	7	3	101*	77*
CCN(CC)c1ccc(-c2nn3c(-c4ccc(C(C)(C)C)cc4)nnc3s2)cc1	nt	nt	nt	nt	-2	nt
CC1CCC/C(=N\NC(=O)Nc2ccccc2)C1 (stereo not drawn)	0	-1	4	-3	34*	-20
CCCc1ccc(Oc2cn[nH]c2-c2ccc(O)c(C)c2O)cc1	-17	3	0	14	36*	-9
CCCC[C@H]1C2CC(OC(=O)Nc3cccc(F)c3)C(C2)[C@H]2CCCCN21 (stereo partly drawn)	nt	nt	nt	nt	2	nt
Cc1cc2c(N)cccc2nn1	18	1	-5	-26	111*	2
Cc1cc(/C=C2\C(=O)NC(=O)N(C)C2=O)c(C)n1-c1ccc2c(c1)OCO2	21	-1	1	8	34*	-26
COc1ccccc1N1CCN(C(=O)CNC(=O)c2cn(-c3ccccc3OC)c(=O)c3ccccc23)CC1	19	6	8	-4	-8	nt
CC(C(=O)Nc1nc(-c2ccc(F)c(F)c2)cs1)N1C(=O)C2CC=CCC2C1=O (stereo not drawn)	nt	nt	nt	1	31*	-8
CCN(CC)C(=O)CC[C@@H]1CC[C@]2(CCCN(Cc3cccnc3)C2)O1	nt	nt	nt	nt	-1	nt
CCC(NC(=O)c1ccc2c(c1)c(C)c(C)n2Cc1ccc(-c2ccccc2C#N)cc1)c1ccccc1 (stereo not drawn)	nt	nt	nt	nt	11	nt
CC1=NN(c2ccccc2)C(=O)/C1=C/c1cccc(C)c1	4	-5	3	1	76*	-18
CC1CCCC(NC(=O)COC(=O)c2ccccc2[N+](=O)[O-])C1C (stereo not drawn)	11	-1	-2	-4	0	nt
Cc1ccccc1OCC(=O)N/N=C/c1cc2ccccc2nc1Cl	5	7	2	-4	-4	nt
O=C(CSc1nnc(-c2ccccn2)n1Cc1ccco1)Nc1ccc(Oc2ccccc2)cc1	nt	nt	nt	nt	9	nt
O=C(CSc1nc2ccccc2n1Cc1ccccc1)NN=Cc1c[nH]c2ccccc12	nt	nt	nt	nt	0	nt
CCN1CCN(c2oc(-c3ccccc3C)nc2S(=O)(=O)c2ccccc2)CC1	nt	nt	nt	-17	35*	4
SMILES	DUSP3 inh	BJeLR lethal	SARS 3CLpro inh	MazEF act	CCHF vOTU inh-1	CCHF vOTU inh-2
COc1cccc2c1C(=O)c1c(O)c3c(c(O)c1C2=O)C[C@@](O)(C(=O)CO)C[C@@H]3OC1CC(N)C(O)C(C)O1 (stereo partly drawn)	nt	nt	nt	-316	16	nt
Cc1ccc(CN(C(=O)C(F)(F)F)C(C(=O)NC2CCCCC2)c2ccco2)cc1 (stereo not drawn)	18	1	2	0	30*	-7
CCOC(=O)C1CCCN(C(=O)c2cccc(S(=O)(=O)N(Cc3ccccc3)c3ccccc3OC)c2)C1 (stereo not drawn)	nt	-4	nt	2	36*	-12
Oc1ccc(Cl)cc1CNc1cccc2cccnc12	-4	-14	3	12	102*	-4
Cc1no[n+]([O-])c1COc1cccc(/C=N/Nc2nncn2N)c1	-7	-2	0	16	109*	-14
Cn1cccc1CC(=O)NN=Cc1cccc(F)c1	nt	nt	nt	nt	2	nt
N=C1N(C(=O)OCc2ccccc2)/C(=C\C2=CCCCC2)C(Cc2ccccc2)N1Cc1ccccc1 (stereo not drawn)	nt	nt	nt	nt	11	nt
Cc1ccc(S(=O)(=O)N2[C@@H](c3ccc(C#N)cc3)C(C(=O)O)=C[C@H]2CC2CCCC2)cc1	nt	nt	nt	0	15	nt
O=S(=O)(Nc1cc(Sc2cccc3cccnc23)c(O)c2ccccc12)c1ccccc1	5	125*	9	nt	40*	-3
CC(=O)Nc1cccc(C(=O)/C=C/c2ccc(Br)cc2)c1	5	21	-4	-10	6	nt
O=C1CC(N2CCN(c3ccccn3)CC2)C(=O)N1CC(c1ccccc1)c1ccccc1 (stereo not drawn)	4	-9	-1	0	38*	-9
Cn1c(=O)c2[nH]c(SCC(=O)NCCc3ccc(F)cc3)nc2n(C)c1=O	nt	nt	nt	nt	2	nt
COc1ccc(CN2C[C@]3(C=C4CCCCC4n4c(=O)n(-c5ccccc5)c(=O)n43)N=C2NC(=O)c2ccccc2)c(OC)c1 (stereo partly drawn)	nt	nt	nt	nt	5	nt
Cc1cccc(NC(=O)CSc2nc(N)cc(N)n2)c1	-5	0	7	1	7	nt
Cc1ccccc1Cn1cc(CN2[C@H](Cc3ccccc3)COc3cc(Br)ccc3S2(=O)=O)nn1	nt	nt	nt	nt	2	nt
Cc1ccc(S(=O)(=O)/N=C2/NC(=O)/C(=C/c3cc([N+](=O)[O-])ccc3O)S2)cc1	-4	-10	7	-39	43*	11
COc1ccc(OC)c(NC(=O)CSc2nc(O)cc(=O)n2CC(C)C)c1	nt	nt	nt	-37	32*	-11
CC(C)(C)c1ccc(/C=N/Nc2nncn2N)cc1	5	-5	0	7	89*	5
COc1ccc(C(=O)NN/C=C/C(=O)c2ccc(Br)cc2)cc1	nt	nt	nt	-16	13	nt
C=CC[C@H](CC(=O)N(CCO)Cc1ccccc1)C(=O)N[C@H](COC(=O)[C@@H](CC=C)Cc1ccc(F)cc1)Cc1c[nH]c2ccccc12	nt	nt	nt	-2	31*	7
COc1cccc(NP(=O)(Oc2ccccc2)Oc2ccccc2)c1	-21	21	3	0	30*	5
O=C(CN1C2CCCC1CC(NC(=O)c1ccccc1)C2)Nc1ccccc1 (stereo not drawn)	26	-1	0	1	30*	-17
CN1C(=O)C(=Cc2ccc(N3CCOCC3)o2)C(=O)N(C)C1=O	2	-19	5	-135	30*	1
